Screens from PubChem.
CHX counter: Cycloheximide Counterscreen for Small Molecule Inhibitors of Shiga Toxin. cell reporter, cycloheximide protein synthesis inhibition counterscreen. max response, %. 300,000 compounds, 12% hits. AID 2314, 2010; in the data active = max response mostly above about 13%, no sharp cut-off; inactive = mostly below about 14%; note: read at 38.3 µM for the half of the compounds with a filed dose; 0% is about no effect
TbPYK inhibitor: qHTS of Trypanosoma Brucei Inhibitors; pyruvate kinase (Trypanosoma brucei), Q57TT1; TbPYK enzyme, Kinase-Glo Plus ATP luminescence, 45 min; Potency, µM (top dose mostly 76.8 µM), for the others: top-dose activity, negative = inhibition, actives largely listed as inhibitors; 410,000 compounds, 0.12% hits; AID 624173, 2012; note: potency is the fitted concentration of half-maximal effect; % is set by controls: 0 for no effect and ±100 for the full control effect; nearly all actives have a fitted effect of over 50% in size
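Luminescent Kinase-Glo Plus end-point after 45 min room-temperature reaction of T. brucei pyruvate kinase started with 130 uM ADP (final). Buffer TEA 50 mM pH 7.2 with KCl, MgCl2, BSA, Tween-20; titration-based qHTS with fitted concentration-effect curves.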
Shiga inhibitor: A qHTS for Small Molecule Inhibitors of Shiga Toxin; Vero cells, Shiga toxin protein synthesis inhibition reporter; inhibition, % at 38.7 µM; 290,000 compounds, 9.2% hits; in the data active = inhibition mostly above about 28%, no sharp cut-off; inactive = mostly below about 43%; note: 0% is about no effect
LmPK inh: qHTS Assay for Inhibitors of Leishmania Mexicana Pyruvate Kinase (LmPK). 290,000 compounds, 0.37% hits. purified LmPK, Kinase-Glo ATP luminescence, 1 h. AID 1721, 2009. Potency, µM (highest dose often 57.5 µM), inactives show at the top dose activity change, negative = inhibition, most hits filed as inhibitors; note: potency is the fitted concentration of half-maximal effect; % is set by controls: 0 for no effect and ±100 for the full control effect
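qHTS format; LmPK 0.1 nM; substrates PEP 0.5 mM and ADP 0.1 mM. One-hour room-temperature incubation, then coupled luciferase luminescence; 0.5 nM enzyme wells mark activation.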
RE007 growth inh: qHTS Assay for Inhibitors of the HIV-1 protein Vpr; 360,000 compounds, 0.21% hits; Potency, µM (highest dose often 92.2 µM), without a hit: at the highest dose activity change, negative = less growth, most hits filed as inhibitors; S. pombe RE007 Vpr strain, BacTiter-Glo ATP luminescence, 24 h; AID 651644, 2012; active = well fitted falling curve with a large enough effect; inconclusive = small, poorly fitted or top-dose-only effect; inactive = no such curve, though single readings can be large or run the other way; note: potency is the fitted concentration of half-maximal effect; % is set by controls: 0 for no effect and ±100 for the full control effect; nearly all actives have a fitted effect of over 50% in size
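Fission yeast strain RE007, carrying one chromosomally integrated HIV-1 vpr copy, was seeded at OD 0.01 in PMG+AL medium with 23 nL pinned compound. After 24 h at 30 °C and 99% humidity, viability was read by BacTiter-Glo luminescence.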
Giardia FBPA inh: qHTS Assay for Inhibitors of Fructose-1,6-bisphosphate Aldolase from Giardia Lamblia | 290,000 compounds, 0.71% hits | Potency, µM (titrated, usually from 59.6 µM), for the others: at the top dose activity, negative = inhibition, usual class: inhibitors | A8B2U2 | purified Giardia FBPA; note: potency is the fitted concentration of half-maximal effect; % is set by controls: 0 for no effect and ±100 for the full control effect; nearly all actives have a fitted effect of over 55% in size
Target sequence (A8B2U2 whole entry, looked up): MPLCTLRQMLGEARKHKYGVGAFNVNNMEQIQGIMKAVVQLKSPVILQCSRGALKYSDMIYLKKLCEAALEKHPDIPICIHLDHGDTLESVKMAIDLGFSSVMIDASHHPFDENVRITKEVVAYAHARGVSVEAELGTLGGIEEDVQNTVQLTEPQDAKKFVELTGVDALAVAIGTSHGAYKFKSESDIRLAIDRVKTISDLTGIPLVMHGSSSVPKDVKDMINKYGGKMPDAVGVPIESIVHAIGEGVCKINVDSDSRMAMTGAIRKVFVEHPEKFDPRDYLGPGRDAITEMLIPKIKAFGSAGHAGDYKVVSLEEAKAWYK
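Giardia FBPA (40 nM reagent) was preincubated 10 min at RT with compound (up to 57.5 uM final), then substrate plus GAPDH/TPI/NAD/arsenate coupling system with diaphorase/resazurin was added; resorufin fluorescence (525/598 nm) was read after 20 min.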
An asterisk follows results filed as active; [ ] = remark or other dose. This excerpt belongs to a sample that is enriched for hits. Unless noted, calls come from the whole dose curve; as a rule, active = well fitted curve in the direction sought with a large enough effect; inconclusive = small, poorly fitted or top-dose-only effect, or another doubt; inactive = no such curve, though single readings can be large; an effect the other way counts as inactive or inconclusive.

COCCn1c(C)cc(/C=N/NC(=O)c2cc3ccccc3cc2O)c1C was read as TbPYK inhibitor -4% and RE007 growth inh -18%.
O=C(O)Cc1ccc(C(=O)c2ccc(Cl)cc2Cl)s1 was read as CHX counter 19, TbPYK inhibitor -3%, Shiga inhibitor 15, LmPK inh -3%, RE007 growth inh 10% and Giardia FBPA inh 24%.
For Cc1ccc(C(=O)NCC(=O)N2CCC3(CC2)NCCc2[nH]cnc23)cc1C the results were CHX counter -2, TbPYK inhibitor 1%, Shiga inhibitor -3, LmPK inh 4% and RE007 growth inh 14%.
For O=C(COC(=O)c1cccs1)NCc1ccccc1 the results were CHX counter 25*, TbPYK inhibitor -3%, Shiga inhibitor 38, LmPK inh -1%, RE007 growth inh -12% and Giardia FBPA inh 1%.
`O=C(N/N=C1/C[C@@H](O)[C@@H](O)[C@@H]2[C@@H]3C(=O)N(Cc4ccccc4)C(=O)[C@H]3CC[C@H]12)OCc1ccccc1` gave Giardia FBPA inh -1%[12.9 µM].
`Cc1nc(N)sc1C(=O)N/N=C/c1ccccc1[N+](=O)[O-]` gave CHX counter 36*, Shiga inhibitor 126*, LmPK inh 1% and Giardia FBPA inh 7%.
For O=C1/C(=C/c2ccc(F)cc2)CCC1C1CCCC1 (configuration not stated) the results were CHX counter 41*, TbPYK inhibitor -1%, Shiga inhibitor 75*, LmPK inh -11%, RE007 growth inh -1% and Giardia FBPA inh 2%.
`Cc1ccc(NC(=O)CN2C(=O)c3ccccc3Sc3ncccc32)c(C)c1` gave TbPYK inhibitor -4%.
`O=C(NCCc1cn2ccccc2n1)c1cc(COc2c(F)cccc2F)on1` gave CHX counter 17*, TbPYK inhibitor 3%, Shiga inhibitor 52, LmPK inh 2%, RE007 growth inh 3% and Giardia FBPA inh inconclusive.
Screening Oc1c(Br)cc(C=Nc2ccc3nc(-c4ccccc4)[nH]c3c2)c(O)c1Br returned CHX counter 52*, TbPYK inhibitor -9%, Shiga inhibitor 75*, LmPK inh 5%, RE007 growth inh -9% and Giardia FBPA inh inconclusive.
Screening CCOc1ccc2oc(C(=O)Nc3ccc(N4CCOCC4)cc3)c(C)c2c1 returned CHX counter 0, TbPYK inhibitor 0%, Shiga inhibitor -4, LmPK inh 1%, RE007 growth inh 18% and Giardia FBPA inh 4%.
For CCCNC(=O)c1nnsc1Sc1ccc(Cl)cc1 the results were CHX counter 23*, TbPYK inhibitor -2%, Shiga inhibitor 87*, LmPK inh 1%, RE007 growth inh 12% and Giardia FBPA inh 4%.
Screening Cc1cc(C)cc(NC(=O)C2CCN(C(=O)[C@@H]3Cc4ccccc4CN3)CC2)c1 returned CHX counter -3, TbPYK inhibitor inconclusive, Shiga inhibitor 17, LmPK inh 1%, RE007 growth inh 14% and Giardia FBPA inh -18%.
For COc1ccc([C@@H](C)NC(=O)c2ccc3oc(C(C)C)nc3c2)cc1 the results were CHX counter 50*, TbPYK inhibitor -7%, Shiga inhibitor 74*, LmPK inh 0%, RE007 growth inh -2% and Giardia FBPA inh 2%.
`Cc1ccnc(Nc2nc(-c3ccc(O)cc3)cs2)c1` gave CHX counter 35*, TbPYK inhibitor -8%, Shiga inhibitor 120*, LmPK inh -7%, RE007 growth inh -27% and Giardia FBPA inh 4%.
Screening O=C(NCC1CC1)Nc1cccc(C(F)(F)F)c1 returned CHX counter 3, TbPYK inhibitor -16%, Shiga inhibitor 17, LmPK inh 8%, RE007 growth inh -4% and Giardia FBPA inh 4%.
`CCC(=O)Nc1ccc2oc(-c3ccccc3Br)nc2c1` gave CHX counter 49*, TbPYK inhibitor -4%, Shiga inhibitor 122*, LmPK inh 1%, RE007 growth inh -3% and Giardia FBPA inh -2%.
Screening Cc1cc([C@](C)(N)C(=O)O)ccc1P(=O)(O)O returned Giardia FBPA inh -12%.
Screening Cc1ccc(NC(=O)c2ccc(CN3CCc4ccccc4C3)cc2)cc1 returned CHX counter 3, TbPYK inhibitor -3%, Shiga inhibitor 16, LmPK inh 1%, RE007 growth inh -12% and Giardia FBPA inh -18%.
Screening COc1ccccc1C(=O)N(C)c1nnc(-c2ccccc2)s1 returned CHX counter 37*, TbPYK inhibitor 13%, Shiga inhibitor 66*, LmPK inh 1%, RE007 growth inh -2% and Giardia FBPA inh -16%.
`O=C(COc1ccc(Br)cc1Br)NC1CCCC1` gave CHX counter 43*, TbPYK inhibitor -8%, Shiga inhibitor 109*, LmPK inh 8%, RE007 growth inh 9% and Giardia FBPA inh 0%.
Screening O=c1cc(O)sc2ccccc12 returned CHX counter 3, TbPYK inhibitor 3%, Shiga inhibitor 10, LmPK inh -3%, RE007 growth inh -9% and Giardia FBPA inh 0%.
O=C(Cn1cccc1C(=O)c1ccccc1)NCc1ccc2c(c1)OCO2 was read as CHX counter 29*, TbPYK inhibitor 0%, Shiga inhibitor 52*, LmPK inh 5%, RE007 growth inh 8% and Giardia FBPA inh 22%.
For Cc1cc(C)nc(SCc2ccc(C(=O)N/N=C/c3cccc(O)c3O)cc2)n1 the results were CHX counter 17*, TbPYK inhibitor 15%, Shiga inhibitor -60, LmPK inh -3%, RE007 growth inh inconclusive and Giardia FBPA inh inconclusive.
Screening CCCCC(=O)Nc1cccc(-c2csc(-c3ccccc3)n2)c1 returned CHX counter 12, TbPYK inhibitor -5%, Shiga inhibitor 61*, LmPK inh 2%, RE007 growth inh -3% and Giardia FBPA inh -2%.
`O=C(Nc1ccc(F)cc1)Nc1cccc(Br)c1` gave TbPYK inhibitor 0% and RE007 growth inh 16%.
`CCC(Sc1nnc(-c2ccc(OC)cc2)c(-c2ccc(OC)cc2)n1)C(=O)Nc1cccc(OC)c1` (configuration not stated) gave TbPYK inhibitor 3%.
